Screens: PubChem BioAssay, Broad Institute
Most compounds without a hit are left out; they make up all but 3.1% or so of the library.
RAD54 inh = inhibitors of human RAD54 branch migration, primary screen, biochemical, fluorescence, single point | RAD54 Holliday junction branch migration, FAM/BHQ fluorescence | inhibition, % at 10.4 µM | 360,000 tested, 0.14% active;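 active = mean normalized replicate activity at least 40 and at least half of replicates scoring 40 or more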;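 also: 0% = median of neutral control wells and 100% = median of positive control wells; inhibitors cause a drop in the FAM fluorescence signal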
dFosB activator = activators of delta FosB homodimer, primary screen, biochemical, fluorescence polarization, TAMRA-CDK5 oligo, single point; Protein FosB (Mus musculus), P13346; purified delta FosB; percent of positive-control signal above neutral wells; activation, % at 25 µM; 340,000 tested, 0.99% active;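 active = mean activation above about 17%, with every replicate also reaching it, limit read from the data, passing the limit was not always enough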
MLL AF4-AF9 inh = inhibitors of AF4 peptide binding to AF9, primary screen, biochemical, AlphaScreen, biotin-AF4 peptide, FLAG-AF9, single point. Protein AF-9 (Homo sapiens), P42568. inhibition, % at 10 µM. 350,000 tested, 0.47% active. AID 651704, 2012;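 active = every replicate reaching a set inhibition limit, whatever the replicate mean, cut at about 25% in these data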;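 also: 0% = plate neutral control median and 100% = total signal loss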
Target sequence (P42568 whole entry, looked up): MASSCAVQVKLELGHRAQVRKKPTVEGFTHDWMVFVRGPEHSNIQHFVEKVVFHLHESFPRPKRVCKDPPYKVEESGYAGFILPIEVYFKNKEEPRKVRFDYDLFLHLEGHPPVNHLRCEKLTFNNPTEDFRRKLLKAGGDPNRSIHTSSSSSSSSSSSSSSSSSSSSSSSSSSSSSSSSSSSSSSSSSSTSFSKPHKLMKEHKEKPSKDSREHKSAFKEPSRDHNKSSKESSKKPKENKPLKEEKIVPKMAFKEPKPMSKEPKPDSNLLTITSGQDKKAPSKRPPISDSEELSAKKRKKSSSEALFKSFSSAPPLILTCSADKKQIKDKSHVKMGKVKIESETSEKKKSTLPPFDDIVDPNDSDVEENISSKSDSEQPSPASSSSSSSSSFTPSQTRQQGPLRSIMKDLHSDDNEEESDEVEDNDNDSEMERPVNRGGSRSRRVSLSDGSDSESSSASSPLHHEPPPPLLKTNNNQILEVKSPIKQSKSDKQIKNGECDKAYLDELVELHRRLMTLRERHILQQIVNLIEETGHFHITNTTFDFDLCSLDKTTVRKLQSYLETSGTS
RAD52 inh = RAD52 DNA annealing inhibitors, primary screen, biochemical, FRET, single point, set 2 | DNA repair protein RAD52 homolog (Homo sapiens), P43351 | recombinant RAD52 DNA annealing, FRET fluorescence | inhibition, % at 18.7 µM | 360,000 tested, 0.46% active | AID 651710, 2012;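 active = every replicate showing at least 50% inhibition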
GSIS activator = GLuc luminescence reporter in INS-1E cells, primary screen for activators of glucose-dependent secretion of insulin | activation, % at 16.6 µM | INS-1E GLuc reporter insulin secretion, 2-3 h | 370,000 tested, 0.61% active | AID 743287, 2014;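 active = lowest replicate activation of at least 40%, so every replicate reaches that level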;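 also: 0% = median of neutral control wells and 100% = median of IBMX positive control wells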
DENV2 CPE rescue = inhibitors of DENV2 cytopathic effect, primary screen, cell-based, plate reader, single concentration | DENV2-infected cells, cytopathic effect rescue | CPE inhibition, % at 9.99 µM | 350,000 tested, 1.7% active | AID 651640, 2012; in the data active = CPE inhibition above about 20%, passing the limit was not always enough; tested in BHK-21 cells;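 also: 0% = median of neutral control wells and 100% = median of positive control wells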
Numbers without * were called inactive.

O=C1C(Nc2ccc(O)cc2)=C/C(=N/S(=O)(=O)c2cccs2)c2ccccc21 was read as dFosB activator -15, MLL AF4-AF9 inh 63*, RAD52 inh -9, GSIS activator -2 and DENV2 CPE rescue 0.
Screening Cc1noc(C)c1NC(=O)N(C)C[C@H]1Oc2ccc(NC(=O)NC(C)C)cc2CC(=O)N([C@H](C)CO)C[C@H]1C returned RAD54 inh 7, MLL AF4-AF9 inh 0, RAD52 inh 2, GSIS activator 23 and DENV2 CPE rescue 11.
Screening O=C(C[C@@H]1C[C@H]2c3cc(NS(=O)(=O)c4ccccc4)ccc3O[C@H]2[C@H](CO)O1)N1CCCCC1 returned RAD54 inh 2, MLL AF4-AF9 inh -3, RAD52 inh 7, GSIS activator -7 and DENV2 CPE rescue 5.
Screening O=C(C[C@@H]1CC[C@@H]2[C@H](COC[C@@H](O)CN2CCC(F)(F)F)O1)NCC1CCCCC1 returned RAD54 inh -7, GSIS activator -10 and DENV2 CPE rescue 0.
Cc1ccc(C(=O)N/C(=C/c2cccs2)C(=O)NCCCn2ccnc2)cc1 was read as dFosB activator -10, MLL AF4-AF9 inh 5, RAD52 inh -9, GSIS activator 7 and DENV2 CPE rescue 31*.
C[C@@H]1CN([C@@H](C)CO)C(=O)c2cc(NC(=O)Nc3ccc(F)cc3)ccc2O[C@@H]1CN(C)C(=O)Nc1ccc(C(F)(F)F)cc1 was read as GSIS activator 2.
For COc1cccc(CNC(=O)C[C@@H]2CC[C@H]3[C@@H](COc4ccc(NC(C)=O)cc4C(=O)N3C)O2)c1 the results were RAD54 inh 0, GSIS activator 7 and DENV2 CPE rescue 9.
CCn1nnnc1NCc1ccc(OCc2c(F)cccc2Cl)c(OC)c1 was read as dFosB activator -5, MLL AF4-AF9 inh 0, RAD52 inh -1, GSIS activator 43* and DENV2 CPE rescue 3.
O=C(Cc1ccccc1)N1CC2(C1)[C@@H](c1ccccc1)[C@H](CO)N2S(=O)(=O)Cc1ccccc1 was read as MLL AF4-AF9 inh -12, RAD52 inh -63, GSIS activator 4 and DENV2 CPE rescue 43*.
COc1ccc(NC(=O)Nc2ccc3c(c2)C(=O)N([C@H](C)CO)C[C@H](C)[C@H](CN(C)Cc2ccccc2)O3)cc1 was read as RAD54 inh -3, MLL AF4-AF9 inh 7, RAD52 inh 3, GSIS activator -6 and DENV2 CPE rescue -7.
For O=C(c1ccccc1)N1CC2(C1)[C@@H](c1ccccc1)[C@@H](CO)N2CC1CC1 the results were MLL AF4-AF9 inh 0, RAD52 inh -3, GSIS activator -13 and DENV2 CPE rescue 21*.
`C[C@H]1CN([C@@H](C)CO)C(=O)c2cc(NC(=O)Nc3cccc4ccccc34)ccc2O[C@@H]1CN(C)C(=O)Nc1ccc2c(c1)OCO2` gave RAD54 inh 2, MLL AF4-AF9 inh -2, RAD52 inh -10, GSIS activator 15 and DENV2 CPE rescue 23*.
Screening O=C(c1cccc(F)c1)N1C[C@@H]2[C@H](c3ccccc31)[C@H](CO)N2C(=O)C1CCOCC1 returned RAD54 inh -2, MLL AF4-AF9 inh 0, RAD52 inh 0, GSIS activator -5 and DENV2 CPE rescue 23*.
`CCCC(=O)Nc1ccc2c(c1)C(=O)N(C)C[C@H](OC)[C@@H](C)CN(C(=O)C1CCCC1)[C@H](C)CO2` gave RAD54 inh -10, MLL AF4-AF9 inh 2, RAD52 inh 3, GSIS activator 2 and DENV2 CPE rescue 35*.
Screening CCCN(C)C[C@H]1OCCCC[C@H](C)Oc2ccc(N(C)C)cc2C(=O)N([C@H](C)CO)C[C@H]1C returned RAD54 inh -5, MLL AF4-AF9 inh 14, RAD52 inh 26, GSIS activator -2 and DENV2 CPE rescue 8.
Screening Cn1nnnc1Sc1ncnc2scc(-c3ccccc3)c12 returned RAD54 inh 0, dFosB activator -6, RAD52 inh -14 and GSIS activator 45*.
Screening Cc1onc(-c2ccccc2Cl)c1C(=O)Nc1cccc2cccnc12 returned RAD54 inh 2, dFosB activator -6 and GSIS activator 14.
`Cc1ccc2cc3c(N)c4c(C)ccc(C)c4nc3nc2c1` gave dFosB activator 29*, MLL AF4-AF9 inh 2, RAD52 inh 47, GSIS activator 6 and DENV2 CPE rescue -6.
`O=C(C[C@@H]1C=C[C@@H](NC(=O)Nc2cccc(F)c2)[C@H](CO)O1)NCC1CC1` gave RAD54 inh 6, MLL AF4-AF9 inh 0, RAD52 inh 4, GSIS activator 6 and DENV2 CPE rescue 1.
Screening O=C(CC(F)(F)F)N1C[C@@H]2[C@H](c3ccccc31)[C@@H](CO)N2C(=O)C1CC1 returned RAD54 inh 5, MLL AF4-AF9 inh -1, RAD52 inh 8, GSIS activator -3 and DENV2 CPE rescue 36*.
Clc1cccc(C2=NOC(c3nnc(-c4ccccc4)o3)C2)c1 (stereo unspecified) was read as RAD54 inh 0, dFosB activator 3, RAD52 inh -6, GSIS activator -3 and DENV2 CPE rescue 35*.
For CN1CCN(C(=S)c2cn(Cc3ccc(Br)cc3)c3ccccc23)CC1 the results were dFosB activator -10, MLL AF4-AF9 inh 27*, RAD52 inh -4, GSIS activator -39 and DENV2 CPE rescue 8.
`Cc1cccc(-c2ccc(C3[C@@H]4CN(Cc5cccc(F)c5)C[C@H]3N4)cc2)c1` (stereo partly specified) gave GSIS activator 70* and DENV2 CPE rescue -15.
Screening CN1CCN(C(=O)C[C@@H]2C[C@H]3c4cc(NS(C)(=O)=O)ccc4O[C@H]3[C@H](CO)O2)CC1 returned RAD54 inh -11, MLL AF4-AF9 inh -1, RAD52 inh 2, GSIS activator 8 and DENV2 CPE rescue 4.
`O=C(N/N=C/c1c(O)ccc2ccccc12)c1ccc(Br)o1` gave RAD54 inh -20, dFosB activator 30*, MLL AF4-AF9 inh -1, RAD52 inh -80, GSIS activator -10 and DENV2 CPE rescue -11.
O=C(c1cccnc1)N1CCCCN2[C@H](C1)[C@H](c1ccc(C#Cc3cccnc3)cc1)[C@@H]2CO was read as RAD54 inh -5, MLL AF4-AF9 inh 20, RAD52 inh -13, GSIS activator -14 and DENV2 CPE rescue 10.
